TDP1 inh: inhibitors of human tyrosyl-DNA phosphodiesterase TDP1; Q9NUW8; recombinant TDP1, AlphaScreen DNA substrate cleavage; Potency, µM (doses to about 130 µM), inactives show at the top dose activity change, negative = inhibition, most hits filed as inhibitors; 350,000 compounds, 0.28% hits; note: nearly all actives have a fitted effect of over 40% in size
Target sequence (Q9NUW8 whole entry, looked up): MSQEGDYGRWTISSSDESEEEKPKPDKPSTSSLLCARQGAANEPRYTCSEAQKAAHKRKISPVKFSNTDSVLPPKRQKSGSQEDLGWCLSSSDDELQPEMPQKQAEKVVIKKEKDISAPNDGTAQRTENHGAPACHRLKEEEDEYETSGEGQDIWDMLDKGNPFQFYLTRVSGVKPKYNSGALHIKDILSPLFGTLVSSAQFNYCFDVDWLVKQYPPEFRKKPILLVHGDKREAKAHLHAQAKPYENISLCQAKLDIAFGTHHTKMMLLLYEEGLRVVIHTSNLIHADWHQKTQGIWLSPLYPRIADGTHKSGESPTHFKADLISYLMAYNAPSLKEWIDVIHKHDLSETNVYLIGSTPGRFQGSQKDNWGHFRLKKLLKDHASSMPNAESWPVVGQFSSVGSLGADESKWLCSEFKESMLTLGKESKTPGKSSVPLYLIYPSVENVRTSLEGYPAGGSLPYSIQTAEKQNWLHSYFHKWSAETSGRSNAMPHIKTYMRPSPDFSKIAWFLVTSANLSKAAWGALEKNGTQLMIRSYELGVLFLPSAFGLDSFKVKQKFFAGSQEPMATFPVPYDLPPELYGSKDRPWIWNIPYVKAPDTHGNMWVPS
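Recombinant E. coli-expressed Tdp1 (1 nM) preincubated with compound 15 min at RT, then 5'-biotin/3'-phosphotyrosine-FITC DNA substrate (15 nM) added for 5 min. AlphaScreen beads (10 ug/ml) added, 10 min RT; tyrosine-FITC cleavage read as signal loss.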
DT40 TDP1 no CPT: qHTS for Inhibitors of human tyrosyl-DNA phosphodiesterase 1 (TDP1): qHTS in cells in absence of CPT | DT40 Tdp1-/- hTDP1 cells, no CPT, ATP luminescence, 48 h | Potency, µM (highest dose often 46.2 µM), without a hit: at the highest dose activity change, negative = growth inhibition, hits mostly inhibitors | 420,000 compounds, 15% hits; note: nearly all actives have a fitted effect of over 55% in size
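Camptothecin absent (DMSO only). Human TDP1-complemented DT40 knockout cells, 400 cells/well, 37 °C for minimum 48 hr; ATP measured via CellTiter-Glo, 30 min dark incubation, luminescence.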
GCN5L2 inh: blocks human GCN5L2 histone acetyltransferase; AID 504327; Potency, µM (highest dose often 58.9 µM), without a hit: at the highest dose activity change, negative = inhibition, usual class: inhibitors; GCN5L2 HAT assay, ThioGlo1 CoA-SH fluorescence; Q92830; 390,000 compounds, 0.21% hits
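Titration-based screen in which CoA formation is detected via maleimide probe ThioGlo1 (50uM) turning fluorescent on thiol reaction; substrates H3(1-25) 75uM and acetyl-CoA 70uM, GCN5L2 20nM, 20 min incubation at room temperature.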
PLK1 PBD inh: blocks phosphopeptide binding to human PLK1 polo-box domain | P53350 | Potency, µM, inactives show max response, negative = inhibition, most hits filed as inhibitors | Plk1 PBD binding of FITC phosphopeptide, fluorescence polarization | 360,000 compounds, 2.8% hits | AID 720504; note: series mostly up to about 57 µM; nearly all actives have a fitted effect of over 65% in size
TDP1 cell CPT: DT40-hTDP1 cell growth loss with CPT; chicken DT40 Tdp1-/-;hTDP1 cells + 20 nM CPT, ATP luminescence, 48 h; Potency, µM (series often up to 46.2 µM), for the others: at the highest dose activity change, negative = growth inhibition, most hits filed as inhibitors; 420,000 compounds, 12% hits; AID 686979; note: nearly all actives have a fitted effect of over 55% in size
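Cell growth measured by CellTiter-Glo luminescence after a minimum 48 h, 37 C compound exposure with 20 nM CPT in Tdp1-knockout DT40 cells stably expressing hTDP1, seeded 400/well; qHTS titration format.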
VDR inhibitor: blocks the human vitamin D receptor; 400,000 compounds, 0.93% hits; P11473; VDR-SRC2-3 peptide fluorescence polarization, 2 h; Potency, µM, for inactives: max response, negative = inhibition, hits mostly inhibitors; AID 504847
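Two reagent solutions held at 4 deg C in the dark were dispensed, compounds pinned at 23 nl, and the mixture incubated 2 h at room temperature. Read-out: fluorescence polarization of VDR–SRC2-3 peptide binding.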
Numbers without * were called inactive; ? = inconclusive; · = no result given; ! = not confirmed by another sample; [ ] = another dose, or the depositor's remark. Compounds with a hit are over-represented: about 18% of the library has one in this group of screens. Calls come from the whole dose curve; as a rule, active = well fitted curve in the direction sought with a large enough effect; inconclusive = small, poorly fitted or top-dose-only effect, or another doubt; inactive = no such curve, though single readings can be large; an effect the other way counts as inactive or inconclusive. % is set by controls: 0 for no effect and ±100 for the full control effect; potency is the fitted concentration of half-maximal effect.

SMILES	TDP1 inh	DT40 TDP1 no CPT	GCN5L2 inh	PLK1 PBD inh	TDP1 cell CPT	VDR inhibitor
O=C(CNC(=O)OCc1ccccc1)NCC(=O)Oc1ccc([N+](=O)[O-])cc1	·	?	·	12µM*	-1%	-27%
COc1ccc2oc(C(=O)NCc3ccccc3CN3CCCC3)c(C)c2c1	1%	?	-1%	-10%	21µM*	-4%
OC(c1ccc(CN2CCCCC2)cc1)c1ncc(-c2ccccc2)[nH]1 (stereo not given)	·	-14%	·	-22%	5%	·
Cc1ccc(NC(=O)c2ccc(NCCN)c([N+](=O)[O-])c2)cc1	7%	?	-3%	-3%	?	3%
COC(=O)CN1C(C(=O)c2ccccc2)=C(OC(=O)c2ccc(F)cc2)c2ccccc2S1(=O)=O	2%	-23%	-12%	·	16µM*	3%
C=CC1C(N2CCOCC2)C(C)(C)S1(=O)=O (stereo not given)	0%	?	-4%	9.5µM*	23µM*	-6%
Cc1sc2nc(SCC(=O)NCCO)n(C)c(=O)c2c1C	4%	-3%	3%	1%	-15%	-9%
COCCn1c(SCC(=O)Nc2cccc(S(N)(=O)=O)c2)nc2cc(Cl)ccc2c1=O	5%	18µM*	-2%	7.5µM*	15µM*	?
C#C[C@]1(O)CC[C@H]2C3CCC4=Cc5oncc5CC4(C)C3CCC21C (stereo not given in full)	5%[56.1 µM]	·	·	·	·	·
O=C(NCC(=O)N1CCN(C/C=C/c2ccccc2)CC1)c1ccc(OC(F)F)cc1	2%	15µM*	1%	-4%	?	1%
CCCCN(CC)CCCn1cnc2c([nH]c3ccc(Cl)cc32)c1=O	-3%	21µM*	-2%	·	21µM*	2%
Cn1c(CC(=O)Nc2ccccc2)nnc1SCC(=O)NC1CCCC1	·	-29%	-3%	-3%	-3%	11%
COc1ccccc1C(=O)c1c(N)c(-c2nc(-c3ccccc3)cs2)c2ccccn12	0%	21µM*	-7%	·	18µM*	0%
CN(Cc1c(F)cccc1Cl)C(=O)c1cccc(S(=O)(=O)NCc2ccccc2)c1	-3%	18µM*	-1%	-2%	23µM*	-8%
Nc1nc2n(n1)C(c1ccc(F)cc1)CC(c1ccc(F)cc1)N2 (stereo not given)	5%	-16%	-5%	-1%	-31%	4%
CCOC(=O)C1CCCN(C(=O)c2cc(F)ccc2C)CC1 (stereo not given)	·	0%	·	-7%	10%	·
O=C1c2[nH]nc(-c3ccccc3O)c2C(c2cccc(Cl)c2)N1Cc1cccnc1 (stereo not given)	5%	?	3%	·	?	14%
COc1cc(OC)cc(C(=O)Nc2ccc3c(c2)CCCN3C(=O)c2cccs2)c1	3%	23µM*!	?	-7%	18µM*	-3%
Cc1ccc(/C=N/n2c(C)nc3ccccc3c2=O)s1	0%	·	-4%	·	·	·
CCCCOc1ccc(Cc2c(O)nc(SC)[nH]c2=O)cc1	·	-6%	-8%	-5%	16%	-4%
CCC(Sc1nc2n[nH]c(C)c2c(=N)n1-c1cccc(Cl)c1)C(=O)NCCOC (stereo not given)	2%	13µM*	-11%	-16%	23µM*	2%
COc1ccc(CC(=O)Nc2sc3c(c2C(N)=O)CCCC3)cc1OC	2%	18µM*	-3%	-7%	?	-2%
O=S(=O)(c1cccc2ccccc12)N1CCC2CC1c1cc(Cl)ccc12 (stereo not given)	·	?	·	-3%	?	-2%
COCCC1CCCCN1Cc1nc(N2CCCCC2)c2cc(OC)c(OC)cc2n1 (stereo not given)	·	-23%	·	·	-6%[9.04 µM]	·
CCOC(=O)c1[nH]c2ccc(OCC)cc2c1CCCN1C(=O)c2ccccc2C1=O	5%	?	-12%	1%	?	-14%
SMILES	TDP1 inh	DT40 TDP1 no CPT	GCN5L2 inh	PLK1 PBD inh	TDP1 cell CPT	VDR inhibitor
CCN(CC)C(=O)CSc1nc(-c2cccs2)cc(-c2cccs2)c1C#N	-5%	?	-20%	12µM*	23µM*	?
COc1cccc(CC2(CO)CCCN(Cc3cc(F)ccc3-n3cccn3)C2)c1 (stereo not given)	0%	?	1%	-15%	?	9%
Cc1ccc(C)c(N2CCN(C(=O)c3cc4c(=O)n(Cc5cccnc5)ccc4nc3C)CC2)c1	7%	?	-2%	·	23µM*	9%
O=C(c1cnc(N2CCCCC2)c2ccccc12)N1CCN(c2ccc(F)cc2)CC1	5%	16µM*	-4%	·	23µM*	8%
CCc1nc2ccc(C(=O)Nc3ccc(OC)c(OC)c3)cn2c1N(CC)Cc1ccc(OC)c(OC)c1	·	?	·	4%	?	·
O=C(Cn1ncc2c3ccccc3n(Cc3ccccc3F)c2c1=O)NCCc1ccc(Cl)cc1	-5%	-24%	-6%	·	?	6%
CC1=C(C(=O)O)N2C(=O)C(NC(=O)c3ccc(F)cc3)C2SC1 (stereo not given)	1%	-13%	-21%	24µM*	-15%	-19%
O=C(Cn1cc(C(F)(F)F)cc(Cl)c1=O)NCc1ccc(F)cc1	6%[0.0935 µM]	-2%	4%	-25%	-4%	-2%
COCCCn1c(=O)c2sccc2n2c(CCCC(=O)NCc3ccc(OC)cc3)nnc12	4%	18%	-14%	-7%	5%	15%
CC(C)(C)NC(=O)C(c1cccs1)N(CC1CCCO1)C(=O)Cn1nnc(-c2cccs2)n1 (stereo not given)	2%	-2%	0%	-8%	-13%	6%
COc1ccc(CNC(=O)Cn2nc(N3CCN(c4ccccc4)CC3)ccc2=O)c(OC)c1	5%	15µM*	27%	·	?	5%
CNC(=O)c1c(NC(=O)/C=C/c2ccccc2Cl)sc2c1CCC2	0%	-25%	-13%	·	-3%	-4%
Cc1ccc(NC(=O)Cn2c(-c3cncs3)nc3ccccc32)cc1Br	9%	?	-4%	·	?	13%
CC1(C)C(=O)N(CC(=O)Nc2cccc(F)c2)c2ccc(S(=O)(=O)N3CCCCC3)cc21	7%	?	-4%	·	?	-1%
Cn1ccsc1=NC(=O)c1ccc(Cl)c([N+](=O)[O-])c1	·	-26%	5%	2%	-13%	10%
Clc1cccc(-c2nc3c4ccccc4ccn3c2Cc2ccsc2)c1	·	?	·	-9%	?	·
CCN(CC)C(=O)c1ccc2c3c(cccc13)C(=O)N(CCc1ccc(OC)c(OC)c1)C2=O	6%	8.2µM*	1%	-2%	8.2µM*	-28%

Bioassay records as filed in PubChem BioAssay.
